Here are results for six molecules from PubChem BioAssay AID623908 (Johns Hopkins Ion Channel Center, 2012).

Each structure is given as a SMILES string. Among all 2,500 compounds or so, about 1,500 (60%) were called active.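 How the source made its calls: active means duplicate-averaged ratio beyond 3 SD from buffer wells, up or down, though filed actives are nearly all decreases; inactive means the rest.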 The set was probably picked from earlier hits. These entries were drawn from the full list.

This experiment is described as follows: membrane potential response in parental HEK293 cells, counter-screen for CHT activator project, cell-based, membrane potential dye (AID 623908). The settings on record: parental HEK293, membrane potential dye fluorescence (FDSS); at 10 µM; measured after EC20 choline addition.
As to `CC[N+](CC)(CC)CCCCCCCCCC[N+](CC)(CC)CC`, the ratio readout change is -41.6 (active).

As to `CN1CCN(c2cc(N3CCNCC3)ccc2[N+](=O)[O-])CC1`, the ratio readout change was -81.4 (active).

Turning to `CCN1CCN(c2ccc([N+](=O)[O-])cc2C#N)CC1`, the ratio readout change is -38.3 (active).

For the molecule `Cc1nc2ccc(N3CCN(C)CC3)cc2nc1C`, the ratio readout change is -22.9 (active).

`CCOc1ccc(-c2cc(C)[n+](CCN(CC)CC)c(-c3ccc(OCC)cc3)c2)cc1`: the ratio readout change result is “inactive”.

Take `CCCCCn1c(=O)c(C(=O)Nc2c(C)n(C)n(-c3ccccc3)c2=O)c(O)c2ccccc21`: the ratio readout change entry is “inactive”.
